# Only some compounds are listed: those with a hit (about 10% of all), similar ones and a draw of the others.
# Six1-Eya2 blk = inhibitors of human Six1/Eya2 interaction. activity change, % (test concentration not listed). AlphaScreen GST-Six1/His-Eya2 binding, biochemical; hits give low values. hit rate 0.56% among 360,000; in the data active = activity change below about -65%; inconclusive = mostly about -30% to -63%; note: % is set by controls: 0 for no effect and ±100 for the full control effect
# Target sequence (O00167 whole entry, looked up): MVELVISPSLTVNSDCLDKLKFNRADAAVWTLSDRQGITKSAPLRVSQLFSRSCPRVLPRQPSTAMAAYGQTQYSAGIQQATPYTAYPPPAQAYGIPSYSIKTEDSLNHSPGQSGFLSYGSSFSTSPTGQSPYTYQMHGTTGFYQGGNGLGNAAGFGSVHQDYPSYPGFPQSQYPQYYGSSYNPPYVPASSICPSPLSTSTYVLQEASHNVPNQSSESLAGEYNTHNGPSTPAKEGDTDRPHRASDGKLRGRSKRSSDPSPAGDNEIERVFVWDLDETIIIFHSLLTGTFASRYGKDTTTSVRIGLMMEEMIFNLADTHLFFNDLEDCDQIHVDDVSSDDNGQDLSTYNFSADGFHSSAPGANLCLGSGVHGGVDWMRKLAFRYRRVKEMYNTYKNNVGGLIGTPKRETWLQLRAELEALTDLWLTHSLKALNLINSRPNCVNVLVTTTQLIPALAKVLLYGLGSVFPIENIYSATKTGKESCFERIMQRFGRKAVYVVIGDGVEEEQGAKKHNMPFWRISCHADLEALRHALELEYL
# Target sequence (Q15475 whole entry, looked up): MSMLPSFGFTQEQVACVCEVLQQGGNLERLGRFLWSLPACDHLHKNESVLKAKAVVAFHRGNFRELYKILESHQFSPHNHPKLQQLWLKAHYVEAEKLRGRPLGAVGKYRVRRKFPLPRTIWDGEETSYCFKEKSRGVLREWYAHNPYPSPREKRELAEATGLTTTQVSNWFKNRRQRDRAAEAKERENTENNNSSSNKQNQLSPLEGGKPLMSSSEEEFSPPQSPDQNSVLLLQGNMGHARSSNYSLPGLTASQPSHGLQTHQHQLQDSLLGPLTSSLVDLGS
#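 AlphaScreen with GST-Six1 and His-Eya2 (5X mix: 250 nM and 500 nM), glutathione donor and nickel acceptor beads; buffer 50 mM Tris pH 8.0, 300 mM NaCl, 1 mM TCEP; 1 h at 37 C in the dark.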
# CtBP-E1A inh = blocks the CtBP interaction with E1A; activity change, % (concentration not given with the values); hit rate 0.49% among 340,000; AlphaScreen GST-E1A/His-CtBP binding, 1536-well; hits give low values; in the data active = activity change below about -65%; inconclusive = mostly about -30% to -63%; note: % is set by controls: 0 for no effect and ±100 for the full control effect
#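 GST-E1A and His-tagged CtBP (125 nM each as 5X stock) were preincubated with pin-transferred compound for 2 h at 37 °C in the dark, then glutathione donor and nickel acceptor beads were added for 1 h before AlphaScreen reading.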
# G9a block = G9a (human) methyltransferase inhibition; Q96KQ7; AID 504332; hit rate 8.8% among 350,000; Potency, µM (highest dose often 102 µM), inactives show at the highest dose activity, negative = inhibition, actives largely listed as inhibitors; G9a H3K9 monomethylation, AlphaScreen, 2 h; note: potency is the fitted concentration of half-maximal effect; % is set by controls: 0 for no effect and ±100 for the full control effect; nearly all actives have a fitted effect of over 75% in size
#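 Step 1: enzyme (final 20 nM) with compound, 15 min RT. Step 2: substrate peptide 500 nM and SAM 20 uM, 2 h RT. Step 3: anti-H3K9me1 antibody and AlphaScreen beads, 10 min, then plate read.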
# JMJD2A Tudor inh = JMJD2A Tudor domain (human) inhibition; O75164; AlphaScreen JMJD2A-Tudor / H3K4me3 peptide binding; Potency, µM (doses to about 114 µM), for the others: at the highest dose activity change, negative = inhibition, most hits filed as inhibitors; hit rate 4.4% among 390,000; note: potency is the fitted concentration of half-maximal effect; % is set by controls: 0 for no effect and ±100 for the full control effect; nearly all actives have a fitted effect of over 50% in size
# HP1b binding inh = HP1-beta chromodomain-methylated histone interaction inhibition; hit rate 0.56% among 390,000; P83916; AID 540317; Potency, µM (highest dose often 114 µM), for inactives: at the top dose activity change, negative = inhibition, most hits filed as inhibitors; AlphaScreen HP1-beta / biotin-H3K9me3 peptide binding; note: potency is the fitted concentration of half-maximal effect; nearly all actives have a fitted effect of over 70% in size
#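 AlphaScreen: HP1-beta (50 nM) preformed 30 min with biotin-H3(1-18)K9me3 peptide (50 nM) in PBS pH 7.4, 0.01% Tween-20. Compound added for 30 min at RT, then streptavidin donor/nickel chelate acceptor beads (10 ug/mL) for 30 min.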
# BAZ2B block = inhibitors of human BAZ2B bromodomain | AlphaScreen BAZ2B-H3K14Ac peptide displacement | Potency, µM (series often up to 114 µM), without a hit: at the highest dose activity change, negative = inhibition, actives largely listed as inhibitors | hit rate 4.4% among 360,000 | AID 504333; note: potency is the fitted concentration of half-maximal effect; % is set by controls: 0 for no effect and ±100 for the full control effect; nearly all actives have a fitted effect of over 60% in size
#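 BAZ2B 50 nM plus b-H3(5-23)K14Ac 50 nM, PBS pH 7.4/0.01% Tween-20, 30 min RT; compound added (max 110 uM), 30 min RT; streptavidin donor/Ni-chelate acceptor beads 10 ug/mL final, 20 min dark; AlphaScreen read.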
# The depositor's hits bear a star; ? = inconclusive; . = no result given; ! = not confirmed by another sample; [ ] = another dose, or the depositor's remark. Unless noted, calls come from the whole dose curve; as a rule, active = well fitted inhibition curve with a large enough effect; inconclusive = small, poorly fitted or top-dose-only effect; inactive = no such curve, though single readings can be large or run the other way.
SMILES,Six1-Eya2 blk,CtBP-E1A inh,G9a block,JMJD2A Tudor inh,HP1b binding inh,BAZ2B block
C=CCc1cccc2cc(C(=O)Nc3ccc(CC(=O)O)cc3)c(=O)oc12,-5.0,.,50.1µM*,-12.0%[11.4 µM],-22.8%,31.6µM*
O=C(NCc1ccco1)C1c2ccccc2Oc2ccccc21,9.2,0.0,?,50.1µM*,0.7%,-8.8%
O=C(Nc1nnc(S(=O)(=O)N2CCCCCC2)s1)c1ccccc1Br,-9.8,1.5,10µM*,12.6µM*!,39.7%,14.1µM*!
CCOC(=O)c1c(NC(=O)C2CC(Cl)=CCC2C(=O)O)sc2c1CCCCC2 (centres undefined),-7.0,5.2,44.7µM*,?,-6.2%,50.1µM*
COc1ccc(S(=O)(=O)c2c(SC)nn(Cc3ccccc3C)c2NC(C)=O)cc1,.,.,3.5%[59 µM],4.2%,13.9%,-0.1%
CN=c1scc(C)n1/N=C/c1ccc(O)c(O)c1O,?,?,?,50.1µM*,?,25.1µM*
COc1cccc(NC(=S)/C(=C(\[O-])c2ccc([N+](=O)[O-])cc2)[n+]2ccccc2)c1,0.0,0.1,44.7µM*,-17.6%[11.4 µM],-9.2%,50.1µM*
Cc1nc2sc(C(c3ccco3)N3CCN(c4ccccc4F)CC3)c(O)n2n1 (centres undefined),-6.5,11.0,44.7µM*,-17.9%,9.6%,-30.4%
NC(=O)CC(NC(=O)c1cccc(Br)c1)c1ccc(NC2CCN(Cc3ccccc3)CC2)c([N+](=O)[O-])c1 (centres undefined),36.6,-1.8,50.1µM*,?,-11.3%,?
O=C(CNC(=O)c1ccco1)N/N=C/c1ccc(C(=O)O)cc1,-1.6,4.0,14.4%,9.6%,25.7%,6.1%
CC(C)OC(=O)c1c(NC(=O)CCC(=O)O)sc2c1CCCCC2,1.0,4.2,-10.2%,-15.3%,28.3%,-26.9%
COc1ccc(NC(=O)c2c(NCc3sccc3C)sc3c2CCCCC3)c(OC)c1,.,.,11.2µM*,?,-18.5%,31.6µM*
CCOc1ccccc1-n1nnnc1SCC(=O)N1CCCC1=O,7.5,15.0,.,-2.3%,47.5%,.
COc1ccc(CCNc2nc(-c3cccnc3)cs2)cc1OC,-1.6,0.1,.,-35.3%,-6.4%,?
CCN(CC)c1ccc(N2C(=O)CSC2=S)cc1,-11.4,-16.6,4.5%,50.1µM*,?,-3.8%
CC1=NN(c2ccccc2)C(=O)/C1=C/c1ccc(-c2ccc(C)c(C(=O)O)c2)o1,-3.1,2.5,.,39.8µM*,?,.
COCc1cc(C)nc(SCc2ccc(Br)cc2)c1C#N,52.0,65.4,.,185.2%,285.1%,.
Cc1ccc(-c2nnc(SCC(=O)N/N=C/c3ccc(C(=O)O)cc3)n2C2CCCCC2)cc1,13.4,0.7,20.9%,-11.5%,77.3%,-11.1%
CCOC(=O)C(CC)Sc1c(CC)cnc2c1c(=O)n(C)c(=O)n2C (centres undefined),.,.,0.5%[59 µM],-6.5%,7.9%,-10.2%
CCOc1ccccc1OCCOCCOc1ccccc1[N+](=O)[O-],9.7,1.7,3.7%[59 µM],8.5%[57.1 µM],58.8%,-1.2%
COc1ccc(NC(=O)CSc2nc(O)c(C/C=C/c3ccccc3)c(=O)[nH]2)cc1,.,.,?,-20.1%,15.7%,-16.3%
O=S(=O)(c1ccc(F)cc1)N1CCN(c2ccc(F)cc2)CC1,0.4,-4.0,7.4%,-15.7%,37.3%,0.2%
O=C(Cn1c2[n+](c3ccc(C(F)(F)F)cc31)CCCCC2)Nc1ccccc1,2.8,9.4,?,-5.6%,11.6%,-0.5%
Cc1cc(C)nc(SCC(=O)N/N=C/c2cc(C)n(-c3ccccc3C)c2C)n1,-15.9,-26.9,50.1µM*,?,?,44.7µM*
CCn1c2ccccc2c2cc(NC(=O)c3ccccc3[N+](=O)[O-])ccc21,-23.0,3.2,7.94µM*,-34.9%,2.9%,-37.6%
SMILES,Six1-Eya2 blk,CtBP-E1A inh,G9a block,JMJD2A Tudor inh,HP1b binding inh,BAZ2B block
S=c1[nH]ccn1CCc1ccccc1,4.6,6.3,10µM*,?,-28.0%,27.1%
CC(=O)Oc1cccc2c1C(=O)c1c(OC(C)=O)cc(C(=O)O)cc1C2=O,-7.1,-12.3,3.55µM*,?,17.5%,?
C[C@H](CO)N1C[C@H](C)[C@@H](CN(C)C(=O)Nc2ccc3c(c2)OCO3)Oc2c(NC(=O)Nc3ccccc3)cccc2C1=O,-2.8,-1.8,.,?,5.8%,.
COC(=O)c1sccc1NC(=O)c1ccc(OC)cc1OC,-1.1,-20.2,26.5%[59 µM],-0.7%,35.4%,7.0%
COc1ccc(OCc2nc(-c3ccc(F)c(F)c3)cs2)cc1,6.7,9.0,62.0%,0.7%,52.8%,11.3%
Cc1nnc(N/N=C/c2ccc([N+](=O)[O-])cc2)n1N,-68.1*,?,22.1%,-11.7%,13.8%,?
COc1cc(CNC[C@H]2O[C@@H](n3cc(C)c(=O)[nH]c3=O)C[C@@H]2O)ccc1OCc1cccc(Cl)c1,7.5,-4.7,.,.,.,.
CCOC1=C/C(=C/c2c(N)n3nc(-c4ccccc4)sc3nc2=O)C=CC1=O,?,-8.8,39.8µM*,-32.2%,1.1%,39.8µM*
COc1ccc(C2C(C(C)=O)=C(C)Nc3ncnn32)cc1[N+](=O)[O-] (centres undefined),-10.5,-1.0,12.1%,89.1µM*,55.5%,-4.1%
O=c1/c(=C/c2ccco2)sc2nc(-c3ccccc3Br)nn12,-8.6,-3.6,22.4µM*,50.1µM*,8.91µM*,44.7µM*
Cc1cc(C)c(NC(=O)C(=O)NCC(c2cccnc2)N2CCN(c3ccccc3F)CC2)c(C)c1 (centres undefined),.,.,-1.9%[59 µM],8.6%,43.7%,-16.9%
c1ccc2[nH]c(SN3CCOCC3)nc2c1,.,.,?,.,.,20µM*
CCN(C(=O)COC(=O)c1cc(C)n(-c2ccc(F)cc2)c1C)C1CCS(=O)(=O)C1 (centres undefined),-4.9,1.2,50.1µM*,-34.7%,1.0%,?
CC(C)c1ccc(CN2CCN(C(=O)CCl)CC2)cc1,8.8,.,?,-1.6%,39.0%,-36.7%
N#CCC(=O)Nc1ccc(C(=O)OCC(=O)NC2CCCc3ccccc32)cc1 (centres undefined),-8.1,9.4,.,-9.0%,18.6%,.
COC(=O)CCN(Cc1ccco1)S(=O)(=O)c1ccc(F)cc1Br,.,.,.,-23.4%,10.3%,.
N=c1n(CCN2CCCCC2)c2ccccc2n1CC(=O)c1ccc(Cl)c(Cl)c1,26.4,24.8,.,-28.5%,0.9%,31.6µM*
Cc1ccccc1NC(=O)c1c(C)oc2ccc(O)c(CN(C)Cc3ccccc3)c12,.,.,-36.8%[59 µM],-28.8%,8.1%,-24.1%
CC(C)(C)NC(=O)NC(=O)CSc1nnc(COc2ccccc2Cl)o1,2.7,3.9,?,-12.5%,23.1%,-35.9%
COc1ccc(S(=O)(=O)N=Nc2c(O)[nH]c3ccccc23)cc1,-0.5,3.3,3.16µM*,-26.9%,61.4%,-3.4%
CC1=NN(c2ccc(C(F)(F)F)cn2)C(=O)C1,-68.2*,?,-7.5%,79.4µM*,40.1%,8.91µM*
COc1cc(N2C(=O)C=CC2=O)c(OC)cc1Cl,-13.8,-19.2,2.51µM*,10µM*,10µM*,-15.0%
